Among all 69,000 compounds or so, about 8,600 (12%) showed an effect of 50% or more. The sample as a whole holds a higher share of strong results than the screen did.

This assay deals with Plasmodium berghei. Briefly: Screen against P. berghei liver stage (PbLuc), transformed with Luciferase, at 10uM. Conditions: tested at 10 uM. The assay is classed as functional, HepG2.
In the case of `Cc1ccc(C(=O)N2C[C@@H](OCC3CCOCC3)[C@H]3OCCC[C@H]32)o1`, the INHIBITION worked out at 41.5%.
Consider `O=C(Cn1c(-c2ccco2)cc2cccnc21)N1CCCC1`, for which the INHIBITION is reported as -16.8%.
As for `CCNc1nc2cn(-c3ccc(Cl)cc3)c(=O)c-2c[nH]1`, the INHIBITION is on record as -64.5%.
In the case of `COC(=O)c1ccc(NC(C)c2ccc3c(c2)CCC(=O)N3)nn1` (stereo unspecified), the INHIBITION is 19.7%.
Regarding `Cc1cc(C(=O)Nc2n[nH]c(C3CC3)n2)c2c(C)noc2n1`, the INHIBITION is on record as 6.83%.
In the case of `COc1cccc(OCC2CCCN(Cc3ccncc3)C2)c1` (stereo unspecified), the INHIBITION is reported as 1.74%.
For the molecule `CNC(=O)[C@H]1C[C@H]2CN(Cc3ccc(C)cc3)C[C@@H]1O2`, the INHIBITION is listed as 9.65%.
As for `COc1ccc(CNC2CCC3(CCC(=O)N3)CC2)cc1` (stereo unspecified), the INHIBITION was 19.8%.
`OCCN1CCCC(c2nccnc2Oc2ccc(F)cc2)C1` (stereo unspecified): the INHIBITION was 20.8%.
On to `COc1ccccc1C(C)N(C)Cc1nc2c(cnn2C)c(=O)[nH]1` (stereo unspecified), for which the INHIBITION is -75.245%.
Turning to `COCCN1CCn2cc(CN(C)Cc3ccco3)nc2C1`, the INHIBITION turned out to be 73%.
Take `Cc1nc(C)c(CC(=O)NCc2ccccc2F)s1`: the INHIBITION was 31.3%.
Consider `O=S(=O)(CCCN1CCCC(Cn2cncn2)C1)c1ccccc1` (stereo unspecified), for which the INHIBITION came out at 7.67%.
Take `CC(CNC(=O)c1cccc(C#N)c1)N1CCc2ccccc21` (stereo unspecified): the INHIBITION is recorded as -8.51%.
As to `CCc1[nH]c2c(CNc3nc(C)cc(NC)n3)cc(C)cc2c1C`, the INHIBITION is listed as 85.1%.
As for `Nc1ccc(CC2CCCN(Cc3c[nH]cn3)C2)nn1` (stereo unspecified), the INHIBITION turned out to be -4.87%.
With `CCS(=O)(=O)N1CCCn2cnc(COc3cccnc3)c2C1`, the INHIBITION was 14.6%.
For the molecule `Cc1cc(C)cc(C(=O)N2CCCC3(CCCC(=O)N3C)C2)c1` (stereo unspecified), the INHIBITION is listed as -15.9%.
On to `CC(C)C(=O)NCCc1nc(-c2ccncc2)n[nH]1`, for which the INHIBITION is listed as 28.2%.
With `OC[C@@H]1CCCN1Cc1cn(C2CCN(C3CCCC3)CC2)nn1` the figure was 54.4%; with `CCc1nccn1CCNC1CCN(c2nc3ccc(Cl)cc3s2)CC1`, 78.1%.
`Cc1ccc(CC(=O)NC2CCN(c3cccc(Cl)c3)C2)cn1` (stereo unspecified): the INHIBITION is given as 42.7%.
For the molecule `CCOC(=O)N1[C@@H](c2ccco2)[C@@H](CO)C[C@]12CCCCNC2=O`, the INHIBITION came to 1.04%.
Turning to `COCCn1cc(C(=O)NC2CCS(=O)(=O)C2)c2ccccc2c1=O` (stereo unspecified), the INHIBITION stood at 42.8%.
As to `N#CC(NC(=O)CNC(=O)c1ccccc1)c1ccsc1` (stereo unspecified), the INHIBITION is recorded as 18.5%.
Take `CCc1ccc(CN(CCN(C)C)Cc2ccc(C)s2)nc1`: the INHIBITION was 22%.
On to `CN(C)CCOC[C@H]1CC[C@H]2[C@H](CCN2C(=O)c2ccoc2)O1`, for which the INHIBITION is on record as 34.6%.
Turning to `CCOC1CCN(C(=O)NCc2ccc(CN3CCOCC3)cc2)CC1`, the INHIBITION is on record as 61.8%.
On to `Cc1nc(CO[C@@H]2CN(Cc3cnn(C)c3)[C@@H]3COC[C@@H]32)cs1`, for which the INHIBITION came out at 50.1%.
With `COc1cc2c(cc1CCC(=O)O)CCC2`, the INHIBITION is reported as -5.7%.
Consider `O=C(c1ccc[nH]1)N1CCn2cc(Cn3cccn3)nc2C1`, for which the INHIBITION was found to be 74.2%.
In the case of `c1cncc(CN2CC[C@H]3O[C@@H](COCC4CCOCC4)CC[C@H]32)c1`, the INHIBITION is on record as 33.4%.
`COCCCNC(=O)c1ccccc1-n1cc(CN(C)C)cn1`: the INHIBITION is reported as 20.8%.
Take `Cn1nc(C(=O)NCCc2ccc(OC3CCCC3)cc2)ccc1=O`: the INHIBITION is recorded as 35.5%.
Consider `Cn1ccnc1C(=O)N1CCC2(CC1)CC(Oc1cccnc1)CO2` (stereo unspecified), for which the INHIBITION is 32.4%.
Turning to `Cc1nc(C)n(Cc2cccc(NC(=O)NC(C)(CO)C3CC3)c2)n1` (stereo unspecified), the INHIBITION is recorded as 47.4%.
`CNc1cc(C)nc(C2COCCN2Cc2csc(C)n2)n1` (stereo unspecified): the INHIBITION worked out at 53.6%.
Take `Cc1cc(C)nc(N2CCN(Cc3nccn3C)CC2)n1`: the INHIBITION is reported as 7.52%.
On to `CCC(=O)N1CCc2c(O)nc(C3CCCCN3C(=O)C3CC3)nc2C1` (stereo unspecified), for which the INHIBITION is given as -7.6%.
In the case of `O=C1CCC(c2nc(C3CCNCC3)no2)N1` (stereo unspecified), the INHIBITION is 55.8%.
For `CCN(CC)C(=O)CSc1nc2cc(C)nc-2c(O)n1Cc1ccco1`, the INHIBITION is recorded as 26.7%.
For the molecule `CCc1ccc(C2COCCN2C(=O)Nc2cccc(C(C)=O)c2)o1` (stereo unspecified), the INHIBITION is -2.9%.
For the molecule `COc1ccccc1C1CCCN1CC(=O)N1CCC(C(N)=O)CC1` (stereo unspecified), the INHIBITION is 34%.
In the case of `CN(C)Cc1ccc(N2CCN(CCOCC(F)(F)F)CC2)nc1`, the INHIBITION amounted to 33.4%.
Turning to `CCN1CCCC(CNC(=O)C2(c3cc(C)cc(C)c3)CCC2)C1` (stereo unspecified), the INHIBITION amounted to 51.1%.
The figure for `COc1ccccc1CC(=O)N1C[C@@H]2CC[C@H]1CN(Cc1cscn1)C2` is 29.6%; for `Cc1nnn2c1COC(CNCc1ccncc1)C2` (stereo unspecified) it is 39.3%; for `Cc1sc2c(C3CCCN(C(C)C)C3)nc(C)n2c1C` (stereo unspecified) it is -12.9%.
The figure for `Cn1cc(CN2C[C@@H]3COC[C@@H](C(=O)N4CCCCO4)[C@@H]3C2)cn1` is 39.8%.
Turning to `Cn1nc(C(=O)N2CCOCC2)cc1C(=O)Nc1c(Cl)cccc1Cl`, the INHIBITION is recorded as 51.6%.
Regarding `CN1CCCc2cc(CNC(=O)c3cc[n+]([O-])cc3)ccc21`, the INHIBITION was 53.9%.

The values above are taken from ChEMBL document CHEMBL4513216, “Probing the Open Global Health Chemical Diversity Library for Multistage-Active Starting Points for Next-Generation Antimalarials” (ACS Infect Dis, 2020).
